Values joined by “and” are separate entries in the source; they are usually repeats but may differ in a detail not shown here. Equal entries are not always repeated. Records with an inconclusive call do not appear. Active and inactive are the calls of the source. The calls were made as follows: active = hit-call score of the fitted dose curve at least 0.9, where 1 is the maximum; inconclusive = response in the unintended direction; inactive = score below 0.9.

Chain of Estrogen receptor (Homo sapiens) (P03372 whole entry, looked up): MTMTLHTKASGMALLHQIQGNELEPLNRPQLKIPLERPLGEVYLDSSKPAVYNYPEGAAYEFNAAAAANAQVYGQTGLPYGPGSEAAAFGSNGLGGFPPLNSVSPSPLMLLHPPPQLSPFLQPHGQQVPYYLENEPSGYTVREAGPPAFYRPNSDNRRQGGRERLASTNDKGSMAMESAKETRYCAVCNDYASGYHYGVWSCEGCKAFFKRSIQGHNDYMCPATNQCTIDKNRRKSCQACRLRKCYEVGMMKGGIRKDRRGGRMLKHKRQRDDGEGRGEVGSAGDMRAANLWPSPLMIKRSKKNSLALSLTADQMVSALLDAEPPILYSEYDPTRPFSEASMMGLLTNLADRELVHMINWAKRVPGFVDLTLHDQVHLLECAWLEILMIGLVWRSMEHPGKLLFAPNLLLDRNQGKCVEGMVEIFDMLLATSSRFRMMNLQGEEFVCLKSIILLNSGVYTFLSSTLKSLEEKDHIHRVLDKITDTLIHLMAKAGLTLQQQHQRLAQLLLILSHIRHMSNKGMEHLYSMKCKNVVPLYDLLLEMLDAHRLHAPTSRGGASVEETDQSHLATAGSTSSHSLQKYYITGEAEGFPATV

For the first assay, the target named is chimpanzee Androgen Receptor (AR), AR (gene 747460) (UniProt O97775). Description: NVS_NR_cAR: NovaScreen (NVS) Nuclear Receptor Binding Assay for chimpanzee Androgen Receptor (AR) (AID 2283346). The method in brief: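 Cell-free radioligand displacement using receptor protein extracted from Sf9/Sf21 cells; bound radioligand measured by scintillation counting 72 hours after chemical dosing. Loss of signal versus DMSO baseline indicates binding; primary screen single-concentration in duplicate at 25 uM, actives followed in concentration series.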
Chain of chimpanzee Androgen Receptor (AR), AR (gene 747460) (O97775 whole entry, looked up): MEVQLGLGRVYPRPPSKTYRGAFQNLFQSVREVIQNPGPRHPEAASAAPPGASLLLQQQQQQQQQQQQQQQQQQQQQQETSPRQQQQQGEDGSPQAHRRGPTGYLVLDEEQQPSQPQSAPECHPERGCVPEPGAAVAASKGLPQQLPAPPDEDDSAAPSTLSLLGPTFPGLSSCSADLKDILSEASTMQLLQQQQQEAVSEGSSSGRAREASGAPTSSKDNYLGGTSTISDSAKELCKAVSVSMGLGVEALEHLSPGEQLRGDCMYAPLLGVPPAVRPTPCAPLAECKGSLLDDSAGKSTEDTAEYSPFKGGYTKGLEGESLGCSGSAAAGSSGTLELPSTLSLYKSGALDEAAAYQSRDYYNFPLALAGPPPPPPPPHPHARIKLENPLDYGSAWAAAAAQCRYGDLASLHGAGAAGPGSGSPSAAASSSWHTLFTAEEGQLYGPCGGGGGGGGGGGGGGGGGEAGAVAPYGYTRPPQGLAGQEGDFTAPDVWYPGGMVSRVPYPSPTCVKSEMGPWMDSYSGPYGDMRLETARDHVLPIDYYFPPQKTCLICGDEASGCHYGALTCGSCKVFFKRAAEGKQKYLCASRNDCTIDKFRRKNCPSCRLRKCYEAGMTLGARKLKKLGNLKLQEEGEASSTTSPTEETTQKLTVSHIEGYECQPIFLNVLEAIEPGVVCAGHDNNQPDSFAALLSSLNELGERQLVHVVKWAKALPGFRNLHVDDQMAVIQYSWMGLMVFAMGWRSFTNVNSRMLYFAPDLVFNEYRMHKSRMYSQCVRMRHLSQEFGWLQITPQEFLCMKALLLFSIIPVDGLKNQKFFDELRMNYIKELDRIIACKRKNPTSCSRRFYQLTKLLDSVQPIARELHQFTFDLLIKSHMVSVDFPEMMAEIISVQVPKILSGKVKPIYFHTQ
The term AC50 denotes the concentration at which the activity in the assay is half-maximal. Turning to `Cc1cccc(N)c1N`, the half-maximal activity concentration (AC50) is 5.01 µM (active).
On to `[Cl-].[Cl-].[Hg+2]`, for which the call was inactive.
In the case of `CCCCCCCCn1sccc1=O`, the concentration at half-maximal activity (AC50) was 9.46 µM (active).
Take `CCC[CH2][Sn]([Cl])([CH2]CCC)[CH2]CCC`: the concentration at half-maximal activity (AC50) is 7.19 µM (active).
Same read-out and setting: in the case of `CN(C)[C@@H]1C(=O)C(C(N)=O)=C(O)[C@@]2(O)C(=O)C3=C(O)c4c(O)cccc4[C@@](C)(O)[C@H]3C[C@@H]12` it was 37.4 µM (active); in that of `C[C@]12C=CC3=C4CCC(=O)C=C4CC[C@H]3[C@@H]1CC[C@@H]2O`, 2.29 nM (active) and 6.45 nM (active).

A further assay concerns the target Estrogen receptor (Homo sapiens) (UniProt P03372). As to the kind of experiment: NVS_NR_hER: NovaScreen (NVS) Nuclear Receptor Binding Assay for human Estrogen Receptor (ER) (AID 2283348). The essentials:
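Radiodetection of ligand displacement in a lysate-based, cell-free format using MCF7 extracts, read at 18 hours. Duplicate 25 uM primary testing, then concentration series for actives.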
As to `[Cl-].[Cl-].[Hg+2]`, the outcome was inactive.
As to `CCCCCCCCn1sccc1=O`, the outcome was inactive.
The same measure, in the same setting: in the case of `CCC[CH2][Sn]([Cl])([CH2]CCC)[CH2]CCC` it was “inactive”.

The target is the same in a further assay. As to the kind of experiment: OT_ER_ERaERa_1440: Odyssey Thera (OT) 24-hour HEK293T Protein-Complementation Assay for Estrogen Receptor-alpha/-alpha Homodimer (AID 2283349).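 Also: hits raise fluorescence above DMSO for agonists and antagonists alike.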 The essentials:
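Stably transfected HEK293T; ERα LBD homodimer PCA. 24 h dosing, fluorescence intensity read, gain-of-signal vs DMSO.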
As to `Nc1ccc(N=Nc2ccccc2)cc1`, the AC50 was 80.4 µM (active).
With `CCCCCCCCCCCCCN1CC(C)OC(C)C1` (configuration not stated), the result was inactive.
Still for that read-out and setting: to `CCC12COCN1COC2` belongs “inactive”; to `[Cl-].[Cl-].[Hg+2]`, “inactive”; to `CCCCCCCCn1sccc1=O`, “inactive”.
For `CCC[CH2][Sn]([Cl])([CH2]CCC)[CH2]CCC`, the outcome was inactive.
Take `Brc1ccc(Oc2ccccc2)cc1`: the molecule was classed as inactive.
The same measure, in the same setting: in the case of `O=C(Oc1ccc(Br)cc1)N1CCN2CCC1CC2` it was “inactive”.

The record behind these values is PubChem BioAssay (EPA / NIEHS).
